Screens as filed in PubChem.
CtBP-E1A blk: CtBP/E1A binding inhibition; AlphaScreen GST-E1A/His-CtBP binding, 1536-well; stronger effect = lower value; activity change, % (test concentration not listed); 340,000 compounds, 0.49% hits; AID 651724; in the data active = activity change below about -65%; inconclusive = mostly about -30% to -63%; note: % is set by controls: 0 for no effect and ±100 for the full control effect
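AlphaScreen with 125 nM GST-E1A and 125 nM His-CtBP (5X stocks) in Tris pH 8.0, 300 mM NaCl, BSA, Tween 20, TCEP. Compounds preincubated 2 h at 37 deg C, then glutathione donor/nickel acceptor beads added for 1 h at 37 deg C in dark.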
RORg inh: blocks mouse ROR gamma transcriptional activity; P51450; Drosophila S2 Gal4-RORgamma UAS-luciferase reporter, 20 h; Potency, µM (highest dose often 53.6 µM), for the others: at the top dose activity change, negative = inhibition, most hits filed as inhibitors; 310,000 compounds, 5.4% hits; AID 2551; note: potency is the fitted concentration of half-maximal effect; % is set by controls: 0 for no effect and ±100 for the full control effect; nearly all actives have a fitted effect of over 60% in size
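Drosophila S2 cells stably expressing Gal4-DBD/mouse RORγ fusion under metallothionein promoter plus UAS-luciferase; compound 1 h, then 700 uM CuSO4 induction for 20 h at ambient temperature; inhibition read as reduced luminescence.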
MBNL1-CUG inh: inhibitors of human MBNL1 binding to CUG repeat RNA; TR-FRET MBNL1-His/biotin-(CUG)12 binding, 665/545 ratio; Q9NR56; 280,000 compounds, 0.036% hits; Potency, µM (doses to about 57.5 µM), without a hit: top-dose activity change, negative = inhibition, usual class: inhibitors; active = well fitted inhibition curve with a large enough effect in the signal ratio, with a control signal flat, not every such curve was filed as active; inconclusive = small, poorly fitted or top-dose-only effect, or effect the other way, or a change in a side signal; inactive = no such curve, though single readings can be large or run the other way; the % refers to the signal ratio; note: potency is the fitted concentration of half-maximal effect; % is set by controls: 0 for no effect and ±100 for the full control effect
Target sequence (Q9NR56 whole entry, looked up): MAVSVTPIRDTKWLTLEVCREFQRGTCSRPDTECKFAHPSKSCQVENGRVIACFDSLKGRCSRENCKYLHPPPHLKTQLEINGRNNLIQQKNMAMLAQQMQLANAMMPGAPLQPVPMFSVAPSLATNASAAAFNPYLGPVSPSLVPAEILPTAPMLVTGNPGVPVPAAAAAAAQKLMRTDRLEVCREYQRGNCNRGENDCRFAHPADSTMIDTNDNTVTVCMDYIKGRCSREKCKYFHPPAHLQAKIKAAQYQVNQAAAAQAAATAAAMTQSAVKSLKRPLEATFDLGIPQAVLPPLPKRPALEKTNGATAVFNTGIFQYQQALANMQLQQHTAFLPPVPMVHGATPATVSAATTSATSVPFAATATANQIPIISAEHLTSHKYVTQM
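Compound titration spanned 92 nM–58 uM against the MBNL1-His/biotin-(CUG)12 complex. After 60 min at room temperature with 5 nM streptavidin-XL665 and 0.055 ng/ul terbium anti-His, ratiometric 665/545 nm emission (Ex 340 nm) normalized to controls.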
Gal4-VP16 FLuc: inhibits Gal4-VP16 luciferase reporter, ROR gamma counter-screen | Drosophila S2 Gal4-VP16 UAS-luciferase, luminescence, 20 h | 310,000 compounds, 3.5% hits | AID 2546 | Potency, µM (titrated, usually from 53.6 µM), inactives show top-dose activity, negative = inhibition, most hits filed as inhibitors;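 note: Gal4-VP16 expression switched on by copper sulfate through the metallothionein promoter; potency is the fitted concentration of half-maximal effect; % is set by controls: 0 for no effect and ±100 for the full control effect; nearly all actives have a fitted effect of over 50% in size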
CBFb RUNX1 block: inhibitors of human CBF-beta and RUNX1 interaction | AlphaScreen CBFb-His/RUNX1-biotin binding, biochemical | Q01196+Q13951 | Potency, µM (highest dose often 59.8 µM), for inactives: at the highest dose activity, negative = inhibition, actives largely listed as inhibitors | 230,000 tested, under 10 active; note: % of control where 0% means no effect
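His-tagged CBF-beta and biotinylated RUNX1 (30 nM each) were premixed 20 min at room temperature, exposed to compound for 15 min, then given nickel-chelate and streptavidin AlphaScreen beads (50 ng each). After 90 min, AlphaScreen signal was read.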
Six1-Eya2 inh: blocks human Six1 binding to Eya2 | AlphaScreen GST-Six1/His-Eya2 binding, biochemical; stronger effect = lower value | activity change, % (concentration not given with the values) | 360,000 compounds, 0.56% hits | AID 651725; in the data active = activity change below about -65%; inconclusive = mostly about -30% to -63%; note: % is set by controls: 0 for no effect and ±100 for the full control effect
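Compounds are tested against tagged Six1 and Eya2 proteins bridged by glutathione donor and nickel acceptor beads; after a one-hour incubation at 37 °C without light, AlphaScreen emission is recorded.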
An asterisk follows results filed as active; ? = inconclusive; / = no result shown; [ ] = another dose, or the depositor's remark. An excerpt weighted towards active compounds, which were near 5.5% of everything screened. Unless noted, calls come from the whole dose curve; as a rule, active = well fitted curve in the direction sought with a large enough effect; inconclusive = small, poorly fitted or top-dose-only effect, or another doubt; inactive = no such curve, though single readings can be large; an effect the other way counts as inactive or inconclusive.

SMILES | CtBP-E1A blk | RORg inh | MBNL1-CUG inh | Gal4-VP16 FLuc | CBFb RUNX1 block | Six1-Eya2 inh
CN(C)c1ccc(CN2CCC(C(=O)NC(c3ccc(F)cc3)c3ccc4ccccc4n3)CC2)cc1 (configuration not stated) | ? | / | / | / | / | -66*
O=C(CC(Nc1cccc(Cl)c1Cl)C(=O)OCC(=O)c1cccs1)c1ccccc1 (configuration not stated) | 3 | 20% | -6% | -10% | 1% | 3
O=C(Cc1cccs1)NNC(=S)NC(=O)c1ccco1 | -22 | 7.9µM* | / | 19% | -5% | -14
NC(=O)CC(NC(=O)c1ccccc1)c1ccc(N2CCC(Br)CC2)c([N+](=O)[O-])c1 (configuration not stated) | 5 | ? | 1% | 13µM* | 6% | 6
Cc1ccc(/C=C/C(=O)c2ccc(O)cc2)cc1 | -18 | 2µM* | -9% | 7.1µM* | 5% | 10
O=C(/C=C/c1ccc(F)cc1)NC(=S)NNC(=O)c1cnccn1 | -81* | -19% | 9% | 1% | -29% | -90*
Cc1ccc(-c2cnc(N)n2C)cc1C | -24 | 20µM* | -2% | ? | 6% | -17
COc1ccc(C(=O)NNC(=O)C23CC4CC(CC(C4)C2)C3)cc1OC | 0 | / | / | / | / | 6
Cc1cccn2c(=O)nc(SCC(=O)N3CCC(Cc4ccccc4)CC3)nc12 | -7 | / | / | / | / | -19
COc1cc(CN(C)Cc2cc(=O)n3ccsc3n2)ccc1OC(F)F | -1 | -15% | 2% | 16µM* | 13% | -7
COc1ccccc1N=NC1C(=O)N(C(N)=S)N=C1C (configuration not stated) | -2 | ? | ? | 3.2µM* | / | -13
NNC(=O)COc1cccc(C(F)(F)F)c1 | 9 | 8.9µM* | -4% | -1% | -7% | 0
O=C(NCc1ccccn1)c1ccc2c(=O)n3nc(Nc4ccccc4)sc3nc2c1 | -19 | 11% | -4% | 7% | / | -12
CCOC(=O)Cc1csc(NC(=O)CSc2nnc(-c3ccc(C)cc3)o2)n1 | 3 | 11µM* | 7% | ? | -2% | 2
NS(=O)(=O)c1ccc(CCNC(=O)c2ccc(C#CC3(O)CCCCC3)cc2)cc1 | -5 | 20% | -9% | -21% | 6% | 7
COCCCNc1nc(N)c([N+](=O)[O-])c(Nc2cc(OC)ccc2OC)n1 | -15 | -9% | 8% | -6% | -3% | -3
Cc1ccc(-n2cc(-c3ccc([N+](=O)[O-])cc3)[nH]c2=S)c(C)c1 | ? | 1.3µM* | ? | 6.3µM* | ? | ?
O=C1NC[C@H](CCCCN2C[C@H](Cc3ccccc3)N(CCC3CCCCC3)C(=O)C2=O)N(CCc2ccccc2)C1=O | 1 | / | / | / | / | 2
COc1ccc(N2CCN(C(=O)c3ccc(Cn4nc(C)c([N+](=O)[O-])c4C)o3)CC2)cc1 | 11 | / | -4% | / | / | -10
CN(C(=S)NC(=O)c1ccccc1Br)C1CCCCC1 | -12 | 0.89µM* | 0% | 3.2µM* | 0% | 0
Cc1nn(C)c(C)c1NC(=S)Nc1ccc(S(=O)(=O)Nc2ncccn2)cc1 | -1 | -22% | -2% | 0% | / | -1
CCCCCCCC1=Cc2ccccc2C(C(C(=O)OC)C(=O)OC)N1C(=O)OC (configuration not stated) | / | / | / | / | 3%[13.1 µM] | /
COC(=O)/C=C1\S/C(=N/N=C/c2ccco2)NC1=O | / | 7.1µM* | ? | -16%[10 µM] | 0% | -6
CN(CC1CCCO1)S(=O)(=O)c1ccc(C(=O)Nc2ccccc2F)cc1 (configuration not stated) | -3 | / | / | / | / | 12
CCOc1ccccc1Nc1nc(-c2sc(NC(=O)c3ccccc3)nc2C)cs1 | / | ? | 406% | 5% | -6% | /
SMILES | CtBP-E1A blk | RORg inh | MBNL1-CUG inh | Gal4-VP16 FLuc | CBFb RUNX1 block | Six1-Eya2 inh
Cc1ccc(NC(=O)/C(=C\c2cccnc2)NC(=O)c2ccccc2)cc1 | -6 | -30% | 2% | 0% | / | 3
CN(C)S(=O)(=O)c1ccc(NC(=S)NC(=O)C2CCC2)cc1 | -13 | ? | -4% | -25% | / | -11
COC(=O)c1ccccc1NC1=C/C(=N\S(=O)(=O)c2ccc(C(=O)O)cc2)c2ccccc2C1=O | -80* | ? | ? | ? | / | ?
O=C(NNc1nc(-c2ccccc2)cs1)c1cccs1 | 0 | 7.9µM* | -1% | ? | -21% | 3
COc1ccc(CC(=O)N(C)Cc2ccc(OC(F)F)cc2)cc1S(=O)(=O)N1CCOCC1 | / | / | / | / | / | 20
Nc1nonc1-n1nnc(C(=O)N/N=C/c2ccccc2)c1CSc1ccccc1 | -1 | -45% | -7% | -2% | 11% | -2
CC(C)=C1C(=O)C(c2ccccc2)=C2CN3C(=O)N(CCc4ccccc4)C(=O)[C@]3(Cc3ccccc3)[C@H]21 | / | -27% | / | 11% | 7% | /
O=[N+]([O-])c1ccc(N2CCOCC2)cc1O | 0 | 14% | ? | 13% | 5% | 26
COc1cc(OC)cc(C(=O)NCC(=O)NCCN2C(=O)S/C(=C\c3ccc4c(c3)OCO4)C2=O)c1 | -15 | / | / | / | / | -3
NC(=S)N/N=C/c1c[nH]c2ccc(OCc3ccccc3)cc12 | / | 5µM* | -3% | 4.5µM* | / | -4
COC(=O)c1sc(N)c(C(=O)OC)c1Cn1ncc(Cl)c(Cl)c1=O | -1 | ? | 15% | 13µM* | / | -10
CCOC(=O)C1CCCN(S(=O)(=O)c2ccc(S(=O)(=O)N(CC)CC)cc2)C1 (configuration not stated) | / | 6.3µM* | -2% | 4.5µM* | 11% | 4
CC(=O)c1ccc(NC(=S)NC(=O)Cc2ccc(Cl)cc2)cc1 | 8 | ? | 6% | -9% | / | 9
O=C1CCC2S/C(=C/Nc3ccc(C(F)(F)F)cc3)C(=O)N12 (configuration not stated) | / | 1.3µM* | / | ? | -2% | -20
COc1ccc2nc3cc(Cl)ccc3c(Nc3ccc(O)c(CN4CCN(C)CC4)c3)c2c1 | 0 | / | / | / | / | ?
CC(C)(C)n1nnnc1C(c1ccc(F)cc1)N(Cc1ccc(F)cc1)Cc1ccco1 (configuration not stated) | 5 | 11µM* | 12% | -11%[0.365 µM] | 11% | 1
CC(C)(C)C(=O)NC(=S)Nc1ccc(Cc2ccncc2)cc1 | -3 | 13µM* | -2% | 13µM* | / | -2
